The record followed here is PubChem BioAssay AID686979 (National Center for Advancing Translational Sciences (NCATS), 2013).

About 50,000 (12%) of roughly 420,000 compounds were called active. Entries that show only a call come without a potency. Roughly 26% stayed inconclusive and do not appear here. Calls come from the whole dose curve; as a rule, active = well fitted inhibition curve with a large enough effect; inconclusive = small, poorly fitted or top-dose-only effect; inactive = flat fitted curve, though single readings scatter. For the sample, actives were picked, then their nearest neighbours and some compounds at random. Where a SMILES comes first, the peptide text is derived from it. Bridges are numbered along the chain shown (N, C = ends). [ ]: non-standard residue; d: D form. The star is where a group is joined. X4 = CC[C@H](C)CCCCC(=O)*; Dab = NCC[C@H](N)C(=O)O
Potency is the fitted concentration of half-maximal effect.

This experiment in a line: qHTS for Inhibitors of human tyrosyl-DNA phosphodiesterase 1 (TDP1): qHTS in cells in presence of CPT. Note: nearly all actives have a fitted effect of over 55% in size. The settings on record: chicken DT40 Tdp1-/-;hTDP1 cells + 20 nM CPT, ATP luminescence, 48 h; series mostly up to 46.2 µM. Summed up: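 Cell growth measured by CellTiter-Glo luminescence after a minimum 48 h, 37 C compound exposure with 20 nM CPT in Tdp1-knockout DT40 cells stably expressing hTDP1, seeded 400/well; qHTS titration format.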
A general note: In qHTS, concentration-response curves come from the screen itself.
In the case of `c1ccc2c(c1)OC1OC2Oc2ccccc21`, the Potency entry is “inactive”.

For `CN(C(=O)COC(=O)c1nc(Cl)ccc1Cl)C1CCS(=O)(=O)C1` (stereo unspecified), the Potency result was “inactive”. Turning to `O=C(Nc1nnc(C2CC(=O)N(c3ccc(Cl)cc3)C2)s1)c1ccco1` (stereo unspecified), the Potency result was “inactive”. To `Cc1ccc2[nH]c(=O)c(CN(CCCN(C)C)C(=O)Nc3cccc(Cl)c3)cc2c1` belongs 20.6 µM (active); to `Cc1[nH]n(-c2ccc(Cl)cc2)c(=O)c1/C=N/n1c(C)nc2ccccc2c1=O`, 20.6 µM (active). The entry for `COc1cc2cc(C(=O)N/N=C/c3cccc(OC)c3OC)[nH]c2cc1OC` is “inactive”; for `Cc1nc(SCC(=O)NC2CCCC2)[nH]c(=O)c1C` it is “inactive”. `O=C1C(=O)N(CCN2CCOCC2)C(c2cccc(Cl)c2)/C1=C(/O)c1ccc2c(c1)OCO2` (stereo unspecified): the Potency result was “inactive”. To `CN(C1CCS(=O)(=O)C1)S(=O)(=O)c1ccc2ccccc2c1` (stereo unspecified) belongs “inactive”; to `CCOC(=O)c1cnc(-n2nc(C)cc2C)nc1-n1nc(C)cc1C`, “inactive”; to `COc1ccc(C)cc1NC(=O)CSc1cccc[n+]1[O-]`, “inactive”. For `CCn1c(NC(=O)c2ccccc2)c(-c2cccs2)c(=O)c2ccccc21`, the Potency is 20.6 µM (active). The entry for `CCN(Cc1ccncc1)C(=O)CCc1ccccc1` is “inactive”. To `N/C(=N\OC(=O)Nc1ccccc1)c1ccno1` belongs “inactive”; to `O=C(OCC1OC(Oc2ccc(O)cc2)C(O)C(O)C1O)c1ccccc1` (stereo unspecified), “inactive”. To `CCN1C(=O)/C(=C\N2CCN(c3cccc(Cl)c3)CC2)SC1=S` belongs “inactive”. For `COc1ccc2nc(SCC(=O)Nc3c(C)cc(C)cc3C)[nH]c2c1`, the Potency result was “inactive”. As for `CC(=O)Nc1cccc(Nc2ccc(C#N)cc2)c1`, the Potency result is “inactive”. As to `CN(C)S(=O)(=O)c1ccc(N2CCCC2)c(C(=O)Nc2cccc(F)c2)c1`, the Potency result is “inactive”.

As to `O=C(COC(=O)c1cccc(Cl)c1Cl)NC1CCCCCC1`, the Potency result is “inactive”. To `c1ccc(C2=Nc3cccc4cccc(c34)N2)cc1` belongs 7.31 µM (active); to `CCN(CC)CCn1c2c(c(SCC(=O)Nc3ccc(C(C)C)cc3)nc1=O)CCC2`, “inactive”; to `CCOc1cc(S(=O)(=O)NCc2ccc3c(c2)OCO3)ccc1F`, “inactive”. To `COc1ccc(S(=O)(=O)N2CCN(C(C)C(=O)Nc3ccc(C(C)C)cc3)CC2)cc1` (stereo unspecified) belongs 29.1 µM (active).

As for `O=C(OCc1nnc(-c2ccccc2)o1)c1ccc2c(c1)C(=O)N(CCc1ccccc1)C2=O`, the Potency entry is “inactive”. Take `CCOc1ccc(C(=O)Nc2ccc(S(=O)(=O)Nc3cc(C)on3)cc2)cc1`: the Potency entry was “inactive”.

Turning to `Cc1cc(C)cc(C(=O)NC(CC(N)=O)c2ccc(N3CCC(N4CCCCC4)CC3)c([N+](=O)[O-])c2)c1` (stereo unspecified), the Potency result was “inactive”. For the compound `CC(=O)Nc1ccc(S(=O)(=O)N2CCC(NC(=O)c3ccccc3)CC2)cc1`, the Potency entry was “inactive”. As for `CCOC(=O)c1cccc(NC(=O)CCOc2ccccc2)c1`, the Potency result was “inactive”. The entry for `COc1ccc(C(=O)NC2=NCCS2)c(OC)c1` is “inactive”. Consider `CCNc1nc(-c2cc3ccccc3o2)cs1`, for which the Potency result was “inactive”.

As for `COc1cccc(OC)c1C(=O)N1CCN(Cc2cccnc2)CC1`, the Potency entry was “inactive”. To `O=C(NC(=O)c1ccccc1)NC(=O)c1ccccc1` belongs “inactive”. To `CC(C)CCOc1ccc(C(=O)Nc2cc(S(=O)(=O)N3CCOCC3)ccc2N2CCOCC2)cc1` belongs 9.2 µM (active). To `Cc1csc(=O)n1CCC(=O)OCC(=O)NNC(=O)c1ccc(Br)cc1` belongs “inactive”; to `Cc1noc(C)c1S(=O)(=O)N(C)C[C@H]1Oc2ccc(NC(=O)C3CCCCC3)cc2C(=O)N([C@H](C)CO)C[C@@H]1C`, “inactive”. On to `COc1ccc(-c2cc(C(F)(F)F)n3nc(-c4ccccc4)cc3n2)cc1OC`, for which the Potency was 10.3 µM (active).

For the compound `O=C(NC1CCCC1)C1c2ccccc2OCC(=O)N1Cc1ccccc1` (stereo unspecified), the Potency entry is “inactive”. The entry for `CCCNC(=O)C1(C)CCN1C(=O)C1(c2ccccc2)CC1` (stereo unspecified) is “inactive”; for `O=C(O)CC12CC3CC(C1)CC(n1ncc(NCc4ccc(F)cc4)c(Cl)c1=O)(C3)C2` it is “inactive”. For the compound `COC(=O)c1ccccc1NC(=O)C1CCN(S(=O)(=O)c2cc(OC)ccc2OC)CC1`, the Potency was 23.1 µM (active).

On to `C=CC1=C(C(=O)O)N2C(=O)[C@@H](NC(=O)/C(=N/OCC(=O)O)c3csc(N)n3)[C@H]2SC1`, for which the Potency entry was “inactive”.

As to `Cc1ccc(/C(N)=N/OC(=O)COc2ccc(Cl)c(C)c2)cc1`, the Potency result is “inactive”. For `C=CCN1CCN(C(=O)CCCc2ccccc2)CC1`, the Potency result is “inactive”. The entry for `O=C(CSc1nnc(CNC(=O)c2ccc(F)cc2)o1)Nc1ccc2c(c1)OCO2` is “inactive”; for `CCCCCCCCCCOC(=O)Cn1c(COc2cccc(OC)c2)[n+](C)c2ccccc21` it is 2.31 µM (active). The entry for `CCC(=O)c1ccc(OCC(O)CN2CC(C)OC(C)C2)cc1` (stereo unspecified) is “inactive”; for `Cc1cc2nc(-c3ccc(NC(=O)c4cc5ccccc5o4)cc3)oc2cc1C` it is “inactive”; for `CC(C)c1ccc(OCC(O)Cn2cnc3ccccc32)cc1` (stereo unspecified) it is 18.4 µM (active). The entry for `Cc1ccc(NC(=O)C(CC(=O)O)C2CCCO2)c(C)c1` (stereo unspecified) is “inactive”; for `O=C(CN1CCCCCC1)Nc1ccc(Br)cc1[N+](=O)[O-]` it is “inactive”; for `O=C(NCc1cccnc1)c1cccnc1Sc1ccc(Cl)cc1` it is “inactive”.

In the case of `COc1ccc(S(=O)(=O)NC(C)C(=O)NCc2ccncc2)cc1Cl` (stereo unspecified), the Potency entry is “inactive”.

On to `Cn1cnc2c1c(=O)n(Cc1ccccc1C#N)c(=O)n2C`, for which the Potency entry is “inactive”. Consider `CCOC(=O)c1ccc(NC(=O)CSc2ncccn2)cc1`, for which the Potency result is “inactive”.

As to `COc1ccccc1NC(=S)N1CCN(c2ccc(F)cc2)CC1`, the Potency result was “inactive”.

For the compound `COC(=O)CNC(=O)c1ccccc1F`, the Potency entry was “inactive”. To `COc1ccc(S(=O)(=O)N2CCCCC2)cc1Br` belongs “inactive”; to `COc1cccc(OCC(=O)NCCS(=O)(=O)N2CCN(c3ccccc3)CC2)c1`, “inactive”; to `O=C1C(=O)N(CC2COc3ccccc3O2)c2ccccc21` (stereo unspecified), 1.64 µM (active).

Turning to `COc1cc(C(=O)NN(CCC#N)C2=NS(=O)(=O)c3ccccc32)cc(OC)c1OC`, the Potency entry is “inactive”. To `CCN(CC)N=Nc1cccc(NC(C)=O)c1` belongs 11.6 µM (active); to `O=C(Nc1cccc(Cl)c1)c1csnn1`, “inactive”; to `O=C(CCN1C(=O)/C(=C/c2cccs2)SC1=S)NNC(=O)c1cccc(O)c1`, “inactive”.

In the case of `CCCC(=O)Nc1nc2ccc(NC(=O)c3c(F)c(F)c(OC)c(F)c3F)cc2s1`, the Potency was 0.92 µM (active). To `CNC(=O)NC(=O)C(C)N1CCN(C/C=C/c2ccccc2)CC1` (stereo unspecified) belongs “inactive”; to `NC(=O)c1ccccc1N(Cc1ccccc1)S(=O)(=O)c1ccccc1`, “inactive”.

`Cc1ccc(C(=O)OCC(=O)N2CC(C)CC(C)C2)cc1S(=O)(=O)N1CCCCC1` (stereo unspecified): the Potency entry is “inactive”. To `CNc1cncc(-c2ccc(NS(C)(=O)=O)cc2)n1` belongs 2.91 µM (active); to `COc1ccc(N(C)C(=O)C2CCN(S(=O)(=O)c3cccc4nsnc34)CC2)cc1`, “inactive”. To `CC(=O)NCCn1c(SCC(=O)Nc2ccc(C)cc2)nc2ccccc2c1=O` belongs “inactive”; to `CC(=O)c1c(C)n(-c2ccc(C)cc2)c2ccc(O)cc12`, “inactive”. To `CC/C(O)=C1\C(=O)CC(C)(C)CC1=NCCc1nc2ccccc2[nH]1` belongs 23.1 µM (active).

For the compound `Cc1cc(C(=O)COc2ccc(Br)cc2F)c(C)n1C1CC1`, the Potency was 7.31 µM (active). In the case of `CN(c1ccccc1)S(=O)(=O)c1ccc(Cl)c(C(=O)NCCc2c[nH]c3ccccc23)c1`, the Potency was 14.6 µM (active). The entry for `O=C(COC(=O)/C=C/c1cccc(Cl)c1)NCc1cccs1` is “inactive”. To `CC(=O)c1nn(-c2ccccc2)c(=Nc2ccccc2)cc1C` belongs “inactive”. To `Cc1cccc(C(=O)OC(C)CN2CCCC2)c1` (stereo unspecified) belongs “inactive”; to `Cc1ccc(S(=O)(=O)n2cccc2CO)cc1`, “inactive”; to `CC[C@H](C)CCCCC(=O)N[C@@H](CCN)C(=O)N[C@H](C(=O)N[C@@H](CCN)C(=O)N[C@H]1CCNC(=O)[C@H]([C@@H](C)O)NC(=O)[C@H](CCN)NC(=O)[C@H](CCN)NC(=O)[C@H](CC(C)C)NC(=O)[C@@H](CC(C)C)NC(=O)[C@H](CCN)NC1=O)[C@@H](C)O` (X4-[Dab]T[Dab][Dab][Dab][dL]L[Dab][Dab]T; lactam 4-C), “inactive”. For the compound `Cc1ccccc1Nc1c([N+](=O)[O-])ccc2nonc12`, the Potency result was “inactive”.

Consider `COc1ccc(S(=O)(=O)N(CCCN2CCCC2=O)Cc2cc3c(C)ccc(C)c3[nH]c2=O)cc1`, for which the Potency result was “inactive”. To `CN(CC1CCCO1)S(=O)(=O)c1ccc(C(=O)Nc2ccc([N+](=O)[O-])cc2)cc1` (stereo unspecified) belongs 23.1 µM (active); to `Cc1ccc(S(=O)(=O)NC2(C(F)(F)F)NC(=O)N(CCc3ccccc3)C2=O)cc1` (stereo unspecified), “inactive”; to `O=C(CSc1nc(C2CC2)nc2ccccc12)Nc1cccc(O)c1`, “inactive”. The entry for `C#CCOCCOCCOCCNc1nc(N2CCN(C(=O)C([C@@H](C)O)n3cc([C@@H](N)CCCCN)nn3)CC2)nc(N2CCN(C(=O)[C@H](CCCCN)n3cc(CN)nn3)CC2)n1` (stereo partly specified) is “inactive”; for `COc1ccc(NC(=O)Cn2c(=O)cc(C)c3c(C)nn(-c4cccc(Cl)c4C)c32)cc1OC` it is “inactive”; for `CC(C)N(C(=O)Cn1c(SCC(=O)N2CCN(c3ccccc3)CC2)nc2ccccc21)C(C)C` it is “inactive”. The entry for `CN1CCN(C(=O)c2cnn(-c3ccccc3)c2NC(=O)c2ccc([N+](=O)[O-])cc2)CC1` is “inactive”; for `O=C(O)C1CC=C(Cl)CC1C(=O)NCc1ccccc1` (stereo unspecified) it is “inactive”; for `O=C1CN(C(=O)Nc2ccccc2C(F)(F)F)C(c2ccccc2)c2c(sc3c2CCCC3)N1` (stereo unspecified) it is 20.6 µM (active). In the case of `COc1cc(CN2CCCN(C)CC2)c([N+](=O)[O-])cc1OC`, the Potency result was “inactive”. To `CC(=O)c1ccc(S(=O)(=O)Nc2ccc(-c3ccc4nncn4n3)cc2)cc1` belongs “inactive”. `O=C(Nc1cccc(Cl)c1)OCc1ccccn1`: the Potency result is “inactive”. With `Cc1ccc(NC(=O)Nc2nnc(-c3ccncc3)s2)cc1`, the Potency is 18.4 µM (active). The entry for `O=C(CCCN1C(=O)c2ccccc2C1=O)Oc1ccc(Cl)cc1` is “inactive”.
